This is an account of results in PubChem BioAssay.

Test [1] can be described thus: anti-His antibody binders, primary screen, artefact control for SMM control protein annotation, biochemical, small-molecule microarray, 635 nm fluorescence (AID 1128).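 Note: score merges feature fluorescence with signal-to-noise for each printed compound spot.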 As to conditions: anti-His Alexa647 antibody binding, higher = more signal.
Test [2] concerns Human papillomavirus type 1a E7 protein (residues 1-88). In words: HPV1a E7 small-molecule binders, primary screen, biochemical, small-molecule microarray, residues 1-88, 635 nm (AID 1129). As to conditions: small-molecule microarray binding, fluorescence 635 nm; higher = more signal.
The target in test [3] is Focal adhesion kinase 1 (Homo sapiens) (UniProt Q05397). The test is described as follows: small-molecule microarray binders of FAK, primary screen, biochemical, 635/667 nm fluorescence, BSA, DTT (AID 1130).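 Note: composite of spot emission at 667 nm and signal to noise over triplicate slides.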 The conditions noted are these: PTK2 binding, 635 nm fluorescence, higher = more signal.
Test [4] deals with Fibrinogen (Alexa647-labelled). In words: fibrinogen binders on compound microarrays, profiling panel, artefact control for SMM control-protein annotation, biochemical, small-molecule microarray, 635/667 nm fluorescence (AID 1131).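 Note: z-score merges 667 nm fluorescence with per-spot signal-to-noise over triplicate slides.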 As to conditions: fibrinogen-A647 binding fluorescence, higher = more signal.
The target of test [5] is Follistatin (Homo sapiens) (UniProt P19883). In words: follistatin binders on small-molecule microarrays, primary screen, biochemical, small-molecule microarray, 635/667 nm fluorescence (AID 1132). The conditions noted are these: FST binding, 635 nm fluorescence, higher = more signal.
Test [6] deals with Fibroblast growth factor 2 (Homo sapiens) (UniProt P09038). In words: FGF2 binders on small-molecule microarrays, primary screen, biochemical, small-molecule microarray, 635/667 nm fluorescence (AID 1133). As to conditions: small-molecule microarray binding, FGF2, fluorescence 635/667; higher = more signal.
A short description of test [7]: mitochondrial membrane potential change in A549 cells, profiling panel, cell-based, JC-1 fluorescence, basal, 24 h, 100 nL (AID 1138).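 Note: A549 lung adenocarcinoma cells under basal conditions with no added stimulus; test concentration not given here.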 The conditions noted are these: higher = more signal.
The test system of test [8] is Lefty1. In words: Lefty1 binders on small-molecule microarrays, primary screen, biochemical, small-molecule microarray, 635/667 nm fluorescence (AID 1139). As to conditions: small-molecule microarray binding, fluorescence 635/667; higher = more signal.
For test [9], the system named is wheat germ agglutinin (Triticum aestivum), Alexa647-labelled. The test is described as follows: wheat germ agglutinin binders on compound microarrays, profiling panel, artefact control for SMM control-protein annotation, biochemical, small-molecule microarray, 635/667 nm fluorescence (AID 1140).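 Note: score merges 667 nm feature emission with signal to noise over triplicate slides.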 The conditions noted are these: WGA-A647 binding, 635 nm fluorescence, higher = more signal.

The target in test [10] is Luciferin 4-monooxygenase (Photinus pyralis) (UniProt P08659). The test is described as follows: firefly luciferase enzyme inhibitors, primary screen, biochemical, luminescence, purified enzyme, 2006 set (AID 1141).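 Note: cell-free assay with purified firefly luciferase at 100 ng per well in PBS; test concentration not given here.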 The conditions noted are these: SteadyGlo luminescence, 30 min, higher = more signal, called active from +8 up or from −8 down.
The test system of test [11] is Wnt5a (protein binding on small-molecule microarray). The test is described as follows: Wnt5a binders on small-molecule microarray, primary screen, biophysical, 635/667 nm fluorescence (AID 1142).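 Note: fluorescence read at 667 nm with signal to noise per printed feature.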 The conditions noted are these: 635 nm fluorescence, higher = more signal.
A short description of test [12]: cell viability in Huh7 cells, primary screen, cytotoxicity control for HCV replication inhibitor project, CellTiter-Glo luminescence, basal, 48 h (AID 1143).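 Note: Huh7 hepatoma cells carrying a hepatitis C replication reporter with no stimulus; test concentration not given here.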 The conditions noted are these: Huh7 HCV replicon, higher = more signal, called active from +8 up or from −8 down. For orientation: ATP-based viability assays read luminescence as a measure of living cells.
A short description of test [13]: P. aeruginosa biofilm formation inhibitors, primary screen, PAO1 strain, BacTiter-Glo luminescence, LB-PBS (AID 1144). As to conditions: 12 h, higher = more signal.
A short description of test [14]: CREB reporter modulators without forskolin, primary screen, cell-based, PC12, CRE-LacZ reporter, unstimulated (AID 1145). As to conditions: no forskolin, luminescence, 4.5 h, higher = more signal, called active from +8 up or from −8 down.
Test [15] is described as follows: CREB reporter modulators under forskolin, primary screen, cell-based, PC12, CRE-LacZ reporter, forskolin-stimulated (AID 1146).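 Note: PC12 cells with 6xCRE LacZ reporter stimulated by forskolin 10 µM; beta-galactosidase reporter signal reflecting CREB driven transcription.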 The conditions noted are these: luminescence, 4.5 h, higher = more signal, called active from +8 up or from −8 down.
Test [16] concerns the target Streptavidin (Streptomyces avidinii) (UniProt P22629). In words: streptavidin binders on small-molecule microarray, primary screen, artefact control for SMM compound annotation, biophysical, 635/667 nm fluorescence (AID 1147).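 Note: signal reflects streptavidin binding to arrayed compounds as a control protein.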 The conditions noted are these: streptavidin binding, higher = more signal.
Test [17] can be described thus: small-molecule binders of probe aInhba, primary screen, biochemical, small-molecule microarray, 635/667 nm fluorescence (AID 1148).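 Note: score merges 667nm spot fluorescence with signal-to-noise for antibody binding to printed compounds.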 The conditions noted are these: higher = more signal.
Test [18] concerns the target Torsin-1A (Homo sapiens) (UniProt O14656). The test is described as follows: torsin A binders from cell lysate, primary screen, small-molecule microarray, wild-type, 635/667 nm (AID 1149). As to conditions: COS7 hTOR1A-WT lysate, 635 nm fluorescence, higher = more signal.
For test [19] the target is unchanged. In words: small-molecule binders of mutant TOR1A in lysate, primary screen, cell lysate, small-molecule microarray, COS7 lysate, 635/667 nm fluorescence (AID 1150).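 Note: score pools 667 nm emission and signal to noise measuring lysate protein binding.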 As to conditions: COS7 hTOR1A mutant lysate, 635 nm fluorescence, higher = more signal.
Test [20] deals with Sonic hedgehog protein (Shh). In words: small-molecule binders of Shh protein, primary screen, biochemical, small-molecule microarray, 635/667 nm fluorescence (AID 1151).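 Note: Shh protein binding to compounds spotted on small-molecule microarray slides; score combines spot fluorescence intensity with signal-to-noise across triplicate slides.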 As to conditions: small-molecule microarray binding, 635 nm fluorescence; higher = more signal.

Active and inactive are the calls of the source. Unless noted, the rule behind the calls is not given here.

Chain of Torsin-1A (Homo sapiens) (O14656 whole entry, looked up): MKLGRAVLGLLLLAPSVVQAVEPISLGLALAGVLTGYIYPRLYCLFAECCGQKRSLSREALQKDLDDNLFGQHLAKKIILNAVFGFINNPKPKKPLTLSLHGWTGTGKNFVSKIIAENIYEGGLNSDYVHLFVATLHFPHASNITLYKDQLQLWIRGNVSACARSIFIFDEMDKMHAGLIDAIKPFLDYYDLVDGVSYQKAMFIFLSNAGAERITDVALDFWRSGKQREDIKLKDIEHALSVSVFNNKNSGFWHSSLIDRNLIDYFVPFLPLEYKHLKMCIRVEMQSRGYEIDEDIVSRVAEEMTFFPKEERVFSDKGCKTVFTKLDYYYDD
Chain of Follistatin (Homo sapiens) (P19883 whole entry, looked up): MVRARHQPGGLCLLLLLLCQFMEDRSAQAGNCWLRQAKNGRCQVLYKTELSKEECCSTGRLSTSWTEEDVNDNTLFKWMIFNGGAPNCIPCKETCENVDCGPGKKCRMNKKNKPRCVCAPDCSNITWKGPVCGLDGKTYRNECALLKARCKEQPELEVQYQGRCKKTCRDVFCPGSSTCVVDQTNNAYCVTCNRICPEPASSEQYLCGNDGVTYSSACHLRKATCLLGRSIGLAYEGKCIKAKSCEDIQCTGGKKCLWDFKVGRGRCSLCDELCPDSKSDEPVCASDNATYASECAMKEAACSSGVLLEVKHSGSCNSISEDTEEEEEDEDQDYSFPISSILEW
Chain of Fibroblast growth factor 2 (Homo sapiens) (P09038 whole entry, looked up): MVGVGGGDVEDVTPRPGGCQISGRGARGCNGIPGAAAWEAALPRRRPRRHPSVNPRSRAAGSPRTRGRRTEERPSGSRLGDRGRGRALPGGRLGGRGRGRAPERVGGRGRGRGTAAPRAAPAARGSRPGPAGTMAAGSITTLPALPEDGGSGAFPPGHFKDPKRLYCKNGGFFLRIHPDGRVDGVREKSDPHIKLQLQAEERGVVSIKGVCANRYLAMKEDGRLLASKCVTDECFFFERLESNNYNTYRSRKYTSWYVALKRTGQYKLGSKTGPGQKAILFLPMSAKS
Chain of Focal adhesion kinase 1 (Homo sapiens) (Q05397 whole entry, looked up): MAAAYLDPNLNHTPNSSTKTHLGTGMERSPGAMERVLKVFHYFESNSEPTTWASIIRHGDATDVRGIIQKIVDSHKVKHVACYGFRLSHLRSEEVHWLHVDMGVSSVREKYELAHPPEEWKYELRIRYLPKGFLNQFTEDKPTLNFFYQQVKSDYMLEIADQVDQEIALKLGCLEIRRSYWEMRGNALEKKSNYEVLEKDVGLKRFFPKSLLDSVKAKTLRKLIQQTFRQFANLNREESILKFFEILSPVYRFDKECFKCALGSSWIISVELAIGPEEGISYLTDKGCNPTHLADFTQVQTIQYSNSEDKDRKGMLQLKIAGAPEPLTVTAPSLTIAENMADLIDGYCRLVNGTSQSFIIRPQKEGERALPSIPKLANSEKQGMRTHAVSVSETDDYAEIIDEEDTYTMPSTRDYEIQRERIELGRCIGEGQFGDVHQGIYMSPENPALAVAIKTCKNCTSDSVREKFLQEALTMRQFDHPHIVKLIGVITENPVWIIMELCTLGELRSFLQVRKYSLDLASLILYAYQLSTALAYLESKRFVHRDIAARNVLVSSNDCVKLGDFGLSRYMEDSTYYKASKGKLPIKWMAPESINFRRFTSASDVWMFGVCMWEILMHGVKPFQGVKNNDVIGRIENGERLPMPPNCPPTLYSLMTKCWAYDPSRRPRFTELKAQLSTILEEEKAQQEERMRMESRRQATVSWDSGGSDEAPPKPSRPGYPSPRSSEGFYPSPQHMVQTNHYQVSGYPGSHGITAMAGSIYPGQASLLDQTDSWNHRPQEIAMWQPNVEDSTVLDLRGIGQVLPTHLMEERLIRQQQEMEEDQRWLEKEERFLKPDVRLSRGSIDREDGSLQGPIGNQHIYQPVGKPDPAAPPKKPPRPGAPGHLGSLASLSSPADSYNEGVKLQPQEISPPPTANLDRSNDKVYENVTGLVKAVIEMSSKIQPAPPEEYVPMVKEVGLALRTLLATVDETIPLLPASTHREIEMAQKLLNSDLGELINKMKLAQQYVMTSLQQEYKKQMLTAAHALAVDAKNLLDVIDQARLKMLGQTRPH
Chain of Streptavidin (Streptomyces avidinii) (P22629 whole entry, looked up): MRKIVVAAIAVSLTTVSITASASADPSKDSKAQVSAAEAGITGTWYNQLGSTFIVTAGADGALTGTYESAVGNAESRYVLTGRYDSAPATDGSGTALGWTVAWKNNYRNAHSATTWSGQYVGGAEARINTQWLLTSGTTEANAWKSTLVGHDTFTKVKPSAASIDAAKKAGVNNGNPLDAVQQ
Chain of Luciferin 4-monooxygenase (Photinus pyralis) (P08659 whole entry, looked up): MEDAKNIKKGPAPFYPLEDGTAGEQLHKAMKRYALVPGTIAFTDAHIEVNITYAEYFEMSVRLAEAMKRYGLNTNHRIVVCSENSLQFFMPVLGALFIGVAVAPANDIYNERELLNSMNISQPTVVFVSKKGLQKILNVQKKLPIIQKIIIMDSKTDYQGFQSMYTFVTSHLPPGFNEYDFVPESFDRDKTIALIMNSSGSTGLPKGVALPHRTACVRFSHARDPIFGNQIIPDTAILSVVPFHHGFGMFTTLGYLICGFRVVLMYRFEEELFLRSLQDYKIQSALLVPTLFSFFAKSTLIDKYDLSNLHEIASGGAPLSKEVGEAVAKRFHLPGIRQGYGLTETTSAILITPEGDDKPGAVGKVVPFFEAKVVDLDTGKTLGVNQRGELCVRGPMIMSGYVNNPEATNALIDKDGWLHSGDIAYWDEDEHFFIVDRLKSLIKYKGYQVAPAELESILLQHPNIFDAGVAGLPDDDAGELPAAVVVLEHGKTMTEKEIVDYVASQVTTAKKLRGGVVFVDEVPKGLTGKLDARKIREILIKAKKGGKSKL

Take `COc1ccc([Si](C)(C)[C@H]2[C@H](CCO)O[C@@]3(C(=O)N(Cc4ccccc4)c4ccc(N5C(=O)COc6ccccc65)cc43)[C@@H]2C)cc1`: the composite z-score in [1] is -0.12; in test [2] it was -0.127; in [3] it was -0.0125; in test [4], 0.26; in [5], -0.242; in test [6], -0.116. The composite z-score in test [8] was -0.0702; in [9], 1.1; in test [11] it was 0.19; in test [16], 0.0375; in test [17], 0.189; in test [18], -0.503. The composite z-score in test [19] amounted to 0.105; in test [20], 1.92. Also, the z-score in test [7] is 0.771; in [10], -0.369 (inactive); in test [12], -6.69 (inactive); in test [13], -0.539 (inactive); in [14], -0.258 (inactive); in [15] it was -0.81 (inactive).

Turning to `COCCOC(=O)N1C(=O)[C@@]2(c3ccccc31)[C@H](c1ccc(O)cc1)N1[C@H](c3ccccc3)[C@H](c3ccccc3)OC(=O)[C@H]1[C@@H]2C(N)=O`, the composite z-score in test [1] was -0.445; in test [2], -0.218; in test [3], -0.046; in test [4] it was -1.35; in test [5], -0.601; in test [6], -0.239. Further, the composite z-score was -0.0341 in [8]; -0.0601 in test [9]; -0.235 in test [11]; -0.516 in test [16]; -0.128 in [17]; -1.04 in test [18]. Moreover, the composite z-score in test [19] was 0.619; in test [20], -0.218. Moreover, the z-score is 0.181 in [7]; -0.144 (inactive) in test [10]; -1.34 (inactive) in [12]; 0.0439 (inactive) in test [13]; 0.208 (inactive) in test [14]; 1.88 (inactive) in test [15].

For `CN(C)CCCC[C@@H]1NC(=O)[C@@H]2C[C@H](C(=O)NCc3ccc(F)cc3)[C@H](c3cccc(OCCO)c3)N2C1=O`, the composite z-score in test [1] worked out at 0.654; in [2] it was 0.68; in test [3], 0.0978; in test [4], 0.909; in test [5] it was 1.41; in test [6] it was 1.96. For the same compound, the composite z-score is 1.11 in [8]; -0.0486 in test [9]; 0.584 in [11]; -0.0899 in test [16]; 0.374 in test [17]; 1.27 in [18]. The results for the composite z-score in test [19] and in test [20] were 1.12 and 2.06, respectively. The z-score is 0.591 in test [7]; -0.579 (inactive) in [10]; -0.267 (inactive) in test [12]; -0.824 (inactive) in [13]; 0.423 (inactive) in test [14]; -1.18 (inactive) in [15].

For `Cc1ccc(S[C@]2(C(=O)NCc3ccccc3)CC(=O)N(Cc3cc(C(F)(F)F)cc(C(F)(F)F)c3)[C@@H]2c2ccc(CO)cc2)cc1`, the composite z-score in [1] is -0.0768; in [2], -0.469; in [3], -0.187; in test [4], -1.25; in test [5] it was 0.401; in test [6], -0.568. The composite z-score is -0.0758 in [8]; -1.01 in [9]; -0.492 in test [11]; -0.684 in test [16]; -0.126 in [17]; -1.3 in [18]. The composite z-score in [19] is -0.755; in test [20] it was 0.824. Further, the z-score in test [7] was -0.0446; in test [10], -0.372 (inactive); in test [12], -0.0639 (inactive); in test [13], 0.315 (inactive); in test [14] it was 0.829 (inactive); in [15], 1.21 (inactive).

Turning to `COC(=O)[C@@]1(Cc2ccc(F)cc2)[C@H]2c3cc(C(=O)N(C)C)n(CCc4c[nH]c5ccc(OC)cc45)c3C[C@H]2CN1C(=O)c1ccccc1`, the composite z-score in [1] is -0.0359; in test [2], 1.25; in test [3] it was 0.827; in [4], 1.04; in test [5], -0.49; in [6], -1.09. The composite z-score in test [8] is -1.41; in [9], 1.37; in test [11], 0.325; in test [16] it was 1.18; in test [17] it was 0.351; in test [18], 1.03. Besides, the composite z-score is 1.31 in [19] and -1.11 in [20]. For the same compound, the z-score in test [7] was -1.79; in [10] it was 0.158 (inactive); in test [12], -3.84 (inactive); in test [13], 1.41 (inactive); in test [14] it was 1.54 (inactive); in test [15] it was 0.883 (inactive).
